Laboratory results as given in PubChem BioAssay.
Values without a mark were called inactive. The source made the active and inactive calls.

target: Luciferin 4-monooxygenase (Photinus pyralis) (UniProt P08659); experiment: inhibition of purified Photinus pyralis luciferase – biochemical, luminescence, purified enzyme, 2006 set, primary screen (AID 1141); settings: purified firefly luciferase, SteadyGlo luminescence, 30 min; higher = more signal, called active from +8 up or from −8 down;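 note: cell-free assay with purified firefly luciferase at 100 ng per well in PBS; test concentration not given here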
Sequence (P08659 whole entry, looked up): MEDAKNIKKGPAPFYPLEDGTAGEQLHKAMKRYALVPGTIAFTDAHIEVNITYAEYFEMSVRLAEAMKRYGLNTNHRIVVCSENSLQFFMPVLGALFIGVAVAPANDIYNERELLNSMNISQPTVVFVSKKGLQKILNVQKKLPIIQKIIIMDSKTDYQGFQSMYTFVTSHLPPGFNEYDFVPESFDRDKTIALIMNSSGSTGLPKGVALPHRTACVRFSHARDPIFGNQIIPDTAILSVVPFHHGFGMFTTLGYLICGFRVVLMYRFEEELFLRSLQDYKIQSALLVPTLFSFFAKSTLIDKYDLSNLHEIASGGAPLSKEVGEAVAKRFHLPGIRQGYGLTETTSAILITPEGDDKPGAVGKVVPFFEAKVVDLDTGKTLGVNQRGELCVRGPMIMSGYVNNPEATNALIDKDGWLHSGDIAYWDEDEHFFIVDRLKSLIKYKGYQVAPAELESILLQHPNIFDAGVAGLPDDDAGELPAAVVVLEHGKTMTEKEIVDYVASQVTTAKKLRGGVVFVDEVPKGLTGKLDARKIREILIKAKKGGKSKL

Row | Compound | z-score
1 | CC(C)N1CC=CC23O[C@@H]4C=CCOC(=O)[C@@H]4[C@H]2C(=O)N(CCCCCO)[C@@H]3C1=O (stereo not given in full) | -3.48
2 | [N-]=[N+]=Nc1ccccc1C[C@@]1(C(=O)N2CCCCC2)N=C(c2ccc(OCCCO)cc2)O[C@@H]1c1ccccc1 | -2.98
3 | OCC1C=C(/C=C/c2ccccc2)CN1Cc1ccccc1Br (stereo not given) | -1.05
4 | C=CC[C@@]1(C(=O)N2CCCCC2)N=C(c2ccc(OCCCO)cc2)O[C@@H]1c1ccccc1N=[N+]=[N-] | -10.4 (active)
5 | CO[C@H]1O[C@H](CO)[C@@H](OC(=O)Nc2ccc(Oc3ccccc3)cc2)[C@H](OC(=O)Nc2ccc3c(c2)OCO3)[C@@H]1OC(=O)Nc1ccc2c(c1)OCO2 | -5.16
6 | COCCOC(=O)N1C(=O)[C@@]2(c3ccccc31)[C@H](C(=O)N1CCc3cc(OC)c(OC)cc3C1)[C@H]1C(=O)O[C@H](c3ccccc3)[C@H](c3ccccc3)N1[C@@H]2c1ccc(O)cc1 | -5.57
7 | CCCCC(=C=CC[C@@H](O)c1cccc(OCCO)c1)C[C@@H](O)c1ccccn1 | 0.0494
8 | CCOC(=O)C[C@H]1[C@H](OC(=O)c2cc3ccccc3oc2=O)[C@@H](NC(=O)CC(C)C)c2cc(OCCCO)ccc2N1C(=O)c1ccccc1 | -0.291
9 | CC(C)(C)OC(=O)CC[C@@]1(C(=O)N2CCCCC2)N=C(c2ccc(OCCCO)cc2)O[C@@H]1c1ccccc1 | -1.73
10 | Cc1ccc(S(=O)(=O)N2C[C@@H](C(=O)O)[C@H](Sc3ccccc3)C[C@H]2c2ccccc2)cc1 | 1.88
11 | O=C1[C@H]2C=C(Br)[C@H](C[C@@H]2OCCCCCCO)[C@@]12CO2 | 0.364
12 | COc1ccc(C(=O)Nc2cccc(CN3C(=O)[C@]4(O[C@H](CCn5cc(CCO)nn5)[C@@H]([Si](C)(C)c5ccc(OC)cc5)[C@@H]4C)c4ccccc43)c2)cc1 | -0.1
13 | C=C[C@H](C)[C@@H](OC(=O)Nc1ccc(SC)cc1)c1ccc(O)c2ccccc12 | -2.61
14 | COCCOC(=O)N1C(=O)[C@@]2(c3cc(C#CC4(O)CCCCCC4)ccc31)[C@H](C(=O)Nc1nc3ccccc3s1)[C@H]1C(=O)O[C@H](c3ccccc3)[C@H](c3ccccc3)N1[C@@H]2c1ccccc1OCCO | -3.04
15 | C=CCC(OC(C)=O)[C@@H]1[C@@H](N(Cc2ccc(-c3ccccc3)cc2)C(=O)Cc2ccc(F)cc2)c2cc(OCCCO)ccc2N1C(=O)c1ccc2ccccc2c1 (stereo not given in full) | -0.87
16 | CN(C)CCCC[C@@H]1NC(=O)[C@H]2C[C@@H](C(=O)NCCCCCN)[C@@H](c3cccc(OCCO)c3)N2C1=O | -0.69
17 | C=CC[C@]1(C(=O)NCc2ccccc2)N=C(c2ccc(OCCCO)cc2)O[C@H]1c1ccccc1CN=[N+]=[N-] | -0.238
18 | O=C(CS)NCCCCCNC(=O)[C@@H]1C[C@@H]2C(=O)NCC(=O)N2[C@@H]1c1ccc(O)cc1 | -1.24

Row | Compound | z-score
19 | C=CCC(OC(C)=O)[C@@H]1[C@@H](N(Cc2ccc(-c3cccc(C(F)(F)F)c3)o2)C(=O)c2cccc3ccccc23)c2cc(OCCCO)ccc2N1C(=O)Cc1ccc2ccccc2c1 (stereo not given in full) | 0.335
20 | C=CCC(OC(C)=O)[C@@H]1[C@@H](N(Cc2ccc(-c3cccc(C(F)(F)F)c3)o2)C(=O)Cc2ccc(OC)cc2)c2cc(OCCCO)ccc2N1C(=O)c1ccc2ccccc2c1 (stereo not given in full) | 0.535
21 | CC(C)CN1C(=O)[C@@]2(c3ccc([N+](=O)[O-])cc3)CC(=O)N(C3CCCCC3)[C@@H]2c2ccc(CO)cc21 | 0.791
22 | O=C1C2C=CC(C(O)C=Cc3ccc([N+](=O)[O-])cc3)N(n3cnnc3)C2C(=O)N1Cc1ccccc1 (stereo not given) | 0.872
23 | O=C1O[C@H](c2ccccc2)[C@H](c2ccccc2)N2[C@H]1[C@@H](C(=O)NC[C@H](O)c1ccccc1)[C@]1(C(=O)Nc3ccc(C#CC4=CCCCC4)cc31)[C@H]2c1ccccc1OCCO | -0.758
24 | O=C1NC(=O)C2C1C=CC(C(O)c1ccc(I)cc1)N2Nc1ccc(Cl)cc1Cl (stereo not given) | -1.33
25 | CC(C)CCC[C@@H](C)[C@H]1CC[C@@]2(C)C3=C(CC[C@]12C)[C@@]1(C)CC[C@H](OC(=O)c2ccc(C(F)(F)F)nc2)C(C)(C)C1CC3 (stereo not given in full) | -1.41
26 | CC(C)(C)OC(=O)CC[C@]1(C(=O)NCCN2CCOCC2)COC(c2ccc(OCCCO)cc2)=N1 | 0.965
27 | CN1C(=O)C2C=CC(C(O)c3ccccc3)N(N3CCCCC3)C2C1=O (stereo not given) | -0.136
28 | CC[C@@H]1C=C(C(=O)O)[C@H](c2cccc3ccccc23)N1S(=O)(=O)c1ccc(C)cc1 | 1.46
29 | C=CCNC(=O)[C@H]1[C@@H]2C(=O)O[C@@H](c3ccccc3)[C@@H](c3ccccc3)N2[C@@H](c2ccc(OCCO)cc2)[C@]12C(=O)Nc1ccc(C#CCC(C(=O)OC)C(=O)OC)cc12 | -0.275
30 | C=CCN1Cc2ccccc2[C@@H]2OC(c3ccc(OCCCO)cc3)=N[C@]2(CCS(=O)(=O)c2ccccc2)C1=O | -2.38
31 | C[N+](C)(C)CCCC[C@@H]1NC(=O)[C@H]2C[C@@H](C(=O)NCCCCCCNC(=O)CS)[C@@H](c3ccc(O)cc3)N2C1=O | 0.24
32 | CC(=O)Nc1cc(Br)ccc1C(=O)NCc1ccccc1 | -0.65
33 | O=C1C2C=CC(C(O)c3ccc4c(c3)OCO4)N(Nc3ccc([N+](=O)[O-])cc3)C2C(=O)N1c1ccccc1 (stereo not given) | 0.382
34 | COc1ccc(C(O)C2C=CC3C(=O)N(C)C(=O)C3N2N(c2ccccc2)c2ccccc2)c2ccccc12 (stereo not given) | -0.091
35 | COc1cc2c(cc1O)C=[N+](Cc1cc3c(cc1Br)OCO3)CC2 | 0.807
